Several values for one entry are separate records, joined by “and”; a condition that tells them apart may be missing. Equal values may be shown once. This is part of a sample that, as a whole, favours compounds with a hit. Of some 83,000 tested, about 20% had one in any assay.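 Single-dose data. Exposure time 48 hours. Values below 10 considered active.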 Activity calls are given as the source filed them.
Tests used:
Assay in all cases: NCI-60 one-dose screen, 48 h (100 = growth as untreated, 0 = no growth, -100 = all killed)
Conditions in all cases: 10 µM unless noted
SK-MEL-2 melanoma = test system: SK-MEL-2 melanoma
EKVX NSCLC = test system: EKVX NSCLC
SN12C renal = test system: SN12C renal
UO-31 renal = test system: UO-31 renal
TK-10 renal = test system: TK-10 renal
ACHN renal = test system: ACHN renal
CAKI-1 renal = test system: CAKI-1 renal
A498 renal = test system: A498 renal
CCRF-CEM leukemia = test system: CCRF-CEM leukemia
MOLT-4 leukemia = test system: MOLT-4 leukemia
SR leukemia = test system: SR leukemia
RPMI-8226 leukemia = test system: RPMI-8226 leukemia
OVCAR-8 ovarian = test system: OVCAR-8 ovarian
OVCAR-5 ovarian = test system: OVCAR-5 ovarian
OVCAR-4 ovarian = test system: OVCAR-4 ovarian
SK-OV-3 ovarian = test system: SK-OV-3 ovarian
IGROV1 ovarian = test system: IGROV1 ovarian
OVCAR-3 ovarian = test system: OVCAR-3 ovarian
HS 578T breast = test system: HS 578T breast
NCI/ADR-RES ovarian = test system: NCI/ADR-RES ovarian

Structure (SMILES) | growth (SK-MEL-2 melanoma) | growth (EKVX NSCLC) | growth (SN12C renal) | growth (UO-31 renal) | growth (TK-10 renal) | growth (ACHN renal) | growth (CAKI-1 renal) | growth (A498 renal) | growth (CCRF-CEM leukemia) | growth (MOLT-4 leukemia) | growth (SR leukemia) | growth (RPMI-8226 leukemia) | growth (OVCAR-8 ovarian) | growth (OVCAR-5 ovarian) | growth (OVCAR-4 ovarian) | growth (SK-OV-3 ovarian) | growth (IGROV1 ovarian) | growth (OVCAR-3 ovarian) | growth (HS 578T breast) | growth (NCI/ADR-RES ovarian)
COc1ccc(/C=N/NC(=O)CN2CCN(c3cc4c(cc3F)c(=O)c(C(=O)O)cn4C3CC3)CC2)cc1O | 94.1% (inactive) | 112% (inactive) | 99.1% (inactive) | 94.6% (inactive) | 89.6% (inactive) | 106% (inactive) | 111% (inactive) | 104% (inactive) | 92.7% (inactive) | 82.7% (inactive) | 80.2% (inactive) | 92.3% (inactive) | 95.1% (inactive) | 108% (inactive) | 108% (inactive) | 108% (inactive) | 95.5% (inactive) | 103% (inactive) | 96.8% (inactive) | 106% (inactive)
COc1ccc(-c2nnc3n(C)c(=O)c4ccccc4n23)cc1O | 30.3% (inactive) | 97.5% (inactive) | 30.3% (inactive) | 52.7% (inactive) | 51.4% (inactive) | 47.5% (inactive) | 35.2% (inactive) | 21.6% (inactive) | 10.7% (inactive) | 32.5% (inactive) | 21.4% (inactive) | 15.9% (inactive) | 25.2% (inactive) | 66% (inactive) | 53.6% (inactive) | 14.9% (inactive) | 55.7% (inactive) | 0.325% (active) | 29.5% (inactive) | 15.5% (inactive)
Cc1ccc(C(=O)Nc2ccc(CN3CCN(C)CC3)c(C(F)(F)F)c2)cc1C#Cc1cnc(N)cc1C#N | -43% (active) | -36.8% (active) | -52.9% (active) | -55.7% (active) | 14.7% (inactive) | -85.7% (active) | -48% (active) | -37% (active) | -8.11% (active) | -54.7% (active) | -29.8% (active) | -24.4% (active) | -32.9% (active) | 12.8% (inactive) | 5.13% (active) | -7.98% (active) | -47.7% (active) | -40.1% (active) | -23.5% (active) | -27.3% (active)
CCOc1ccc(N2C(N)=NC(N)=NC2(C)C)cc1 | -0.847% (active) and 107% (inactive) | 93.9% (inactive) | 32.2% (inactive) and 96.9% (inactive) | 42% (inactive) and 96.6% (inactive) | 40.9% (inactive) | 44.6% (inactive) and 102% (inactive) | 13.3% (inactive) and 98.4% (inactive) | -5.18% (active) and 72.7% (inactive) | 9.4% (active) and 79.8% (inactive) | 39.2% (inactive) and 81.5% (inactive) | 5.52% (active) and 92.7% (inactive) | -4.32% (active) and 90% (inactive) | 25.8% (inactive) and 91.2% (inactive) | 55.6% (inactive) and 100% (inactive) | 42.4% (inactive) and 108% (inactive) | 15.7% (inactive) and 80.1% (inactive) | 45.7% (inactive) and 80.8% (inactive) | -35.8% (active) and 107% (inactive) | 35.9% (inactive) and 96% (inactive) | 9.74% (active) and 101% (inactive)
COc1ccc(Cl)cc1Nc1nc(C(F)(F)F)ccc1C(=O)N/N=C/c1ccc(N(C)C)cc1 | 82.5% (inactive) | 121% (inactive) | 98.2% (inactive) | 98.3% (inactive) | 95.9% (inactive) | 96.6% (inactive) | 116% (inactive) | 109% (inactive) | -17.6% (active) | 90.4% (inactive) | 7.32% (active) | 108% (inactive) | 99.8% (inactive) | 79.5% (inactive) | 87.1% (inactive) | 11.8% (inactive) | 96.4% (inactive) | 147% (inactive) | 101% (inactive) | 90% (inactive)
COCCn1cc(-c2csc(-c3cn(C)c4ccc(F)cc34)n2)c2cccnc21 | 72% (inactive) | 59% (inactive) | 74.5% (inactive) | 64.2% (inactive) | 81.5% (inactive) | 78% (inactive) | 84% (inactive) | 36.3% (inactive) | 56% (inactive) | 56.7% (inactive) | 33.8% (inactive) | 67.7% (inactive) | 71.3% (inactive) | 80.7% (inactive) | 47.8% (inactive) | 92.6% (inactive) | 93.9% (inactive) | 76% (inactive) | 63.1% (inactive) | 58.6% (inactive)
